Screens as filed in PubChem BioAssay.
Sampled rows, rich in hits. Any-hit rate of the full collection: about 4.4%.
D1 antagonist – human D1 dopamine receptor antagonism; HEK293 TREx D1 cells, calcium flux, dopamine EC80; hits give low values; AID 504652; 360,000 tested, 3.2% active; activity change, negative = inhibition, % at 10 µM; in the data active means activity change below about -30%
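After overnight tetracycline induction at 30 C, force-coupled D1 HEK293 cells took up a no-wash calcium dye at room temperature. Compounds were added and monitored 180 s, and the response to EC80 dopamine was then recorded.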
D1 agonist – activates the human D1 dopamine receptor; P21728; HEK293 T-REx D1 cells, calcium flux, agonist mode; activation, % at 2 µM; 360,000 tested, 1% active; AID 504660
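Tetracycline-induced HEK293 TREx D1 cells, force-coupled to calcium signalling, were dye-loaded with a no-wash calcium kit. Compound was pin-added after a 10 s baseline. Fluorescence was read kinetically at 1 cycle/s for 180 s, with calcium rises flagged as agonism.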
D1 potentiator – potentiators of human D1 dopamine receptor | HEK293 TREx D1 cells, calcium flux, dopamine EC20 potentiation | 360,000 tested, 0.036% active | potentiation, % at 10 µM | P21728; in the data active means potentiation above about 30%
USP1 inh – blocks the human USP1/UAF1 deubiquitinase complex | AID 743255 | 390,000 tested, 0.23% active | recombinant USP1/UAF1, Ub-Rhodamine cleavage fluorescence | Potency, µM (titrated, usually from 57.1 µM), most hits filed as inhibitors | O94782; active means well fitted inhibition curve with a large enough effect; inconclusive means small, poorly fitted or top-dose-only effect; inactive means no such curve, though single readings can be large or run the other way; further: nearly all actives have a fitted effect of over 60% in size
Target sequence (O94782 whole entry, looked up): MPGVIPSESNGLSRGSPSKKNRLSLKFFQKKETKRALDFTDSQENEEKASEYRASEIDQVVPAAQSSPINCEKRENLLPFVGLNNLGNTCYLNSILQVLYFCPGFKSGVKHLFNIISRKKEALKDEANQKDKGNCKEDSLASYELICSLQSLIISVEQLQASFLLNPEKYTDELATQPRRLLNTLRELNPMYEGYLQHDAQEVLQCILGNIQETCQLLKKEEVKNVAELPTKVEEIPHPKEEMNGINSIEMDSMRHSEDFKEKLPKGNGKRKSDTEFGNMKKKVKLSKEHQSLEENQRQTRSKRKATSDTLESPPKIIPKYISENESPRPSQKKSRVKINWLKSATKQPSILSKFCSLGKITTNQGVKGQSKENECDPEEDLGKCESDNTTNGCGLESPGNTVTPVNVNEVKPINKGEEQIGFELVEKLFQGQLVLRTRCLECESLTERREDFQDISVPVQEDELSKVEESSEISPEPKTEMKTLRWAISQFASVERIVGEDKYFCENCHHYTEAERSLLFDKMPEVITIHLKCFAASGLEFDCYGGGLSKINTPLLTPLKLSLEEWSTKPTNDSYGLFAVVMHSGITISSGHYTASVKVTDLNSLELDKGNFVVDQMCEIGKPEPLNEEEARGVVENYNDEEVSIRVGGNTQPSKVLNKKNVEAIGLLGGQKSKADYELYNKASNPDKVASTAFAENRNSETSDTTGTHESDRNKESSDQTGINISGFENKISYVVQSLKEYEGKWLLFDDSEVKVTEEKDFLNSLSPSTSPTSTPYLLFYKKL
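1 nM enzyme complex + cpd, 15 min RT; start with Ub-Rho 150nM final; kinetic fluorescence ex 480/em 540, 6 reads q60 s. Buffer 50mM HEPES pH 7.8, 0.5mM EDTA, 0.1 mg/ml BSA, 1mM TCEP, 0.01% Tween-20.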
TRHR ag – agonists of human TRH receptor | P34981 | TRHR cells, calcium flux fluo-8, FDSS agonist mode | activation, % at 2 µM | 360,000 tested, 0.18% active
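Agonist-mode FDSS calcium read (Ex 480/Em 530, 1 s cycles) in 1536-well TRHR cells with fluo-8 dye, after 10-cycle baseline and 23 nL compound addition; TRH at EC20 (10 nM final) added afterwards for the enhancer phase.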
TRHR PAM – TRH receptor (human) allosteric enhancement; P34981; TRHR cells, fluo-8 calcium fluorescence, EC20 TRH enhancement; enhancement, % at 2 µM; 360,000 tested, 0.66% active; in the data active means enhancement above about 30%
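TRHR-expressing cells loaded with fluo-8 calcium dye were read kinetically (ex 480/em 530) during compound addition, then stimulated with an EC20 of TRH (10 nM final). Enhancement of the Gq-mediated intracellular calcium response was scored.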
A number is an active result; . = inactive; ? = inconclusive; / = not tested or not shown; ! = a repeat was not active. Unless noted, no stated cut-off is given here; in the data, active means activation above about 30%; inactive means the rest.

SMILES	D1 antagonist	D1 agonist	D1 potentiator	USP1 inh	TRHR ag	TRHR PAM
Fc1ccc(CCNC(=S)Nc2ccc(F)c(Cl)c2)cc1	-32	.	.	.	.	.
COc1ccc(CCNC(=O)CCc2c(C)nc3c4cccnc4nn3c2C)cc1OC	.	.	.	.	.	.
O=C(O)C1=C[C@@H](c2ccccc2)C[C@@H](OCc2ccc(CO)cc2)O1	.	.	.	.	.	.
CC(C)CC1N=C2c3ccccc3N=C(SCC(=O)NCCc3ccc(Cl)cc3)N2C1=O (configuration not stated)	.	.	.	.	.	.
COC(/C=C/Nc1ccc(OC)cc1)=C(C#N)C#N	.	.	.	.	.	.
Cc1cc(C(=O)Nc2cccc(F)c2)c2c(C)nn(-c3cccc(Cl)c3C)c2n1	-39	.	.	.	.	.
CCn1c(SCc2ccccc2Cl)nc(=O)c2c(C(=O)OC)cc(C3CC3)nc21	.	.	.	.	.	.
COc1ccc(N2CCN(Cc3nnc(-c4cccc(Br)c4)o3)CC2)cc1	.	.	.	?	.	.
O=C(Nc1cccc(F)c1)Nc1cnccn1	-30.8	.	.	.	.	.
Cc1c(Cl)cccc1NC(=S)N1CCN(c2ccccn2)CC1	.	.	.	.	.	.
COc1ccc(C(=O)Nc2cccc(-c3ccc(N4CCOCC4)nn3)c2)cc1	.	.	.	?	.	37
COc1ccc(OC)c(NC(=O)COC(=O)c2n[nH]c3ccccc23)c1	-39	.	/	.	.	.
Cc1ccc(NC(=O)CCNS(=O)(=O)c2cccc3nonc23)cc1Cl	-32!	.	.	.	.	.
CCOc1ccc(-n2c(=O)c3c(C)c(C)sc3n(Cc3ccccc3C)c2=O)cc1	-73.4	.	.	.	.	.
Cc1nnc(N2CCN(C(=O)Nc3cccc(C(F)(F)F)c3)CC2)c2nn(-c3ccccc3)c(C)c12	.	.	.	.	.	.
O=C(O)c1ccc2c(c1)C(=O)N([C@H](Cc1c3ccccc3cc3ccccc13)C(=O)O)C2=O	.	.	.	/	.	.
Cc1ccc(CS(=O)(=O)Cc2ccc(C(=O)NCc3cccnc3)o2)cc1	-32.7	.	.	.	.	.
C=CCn1c(N)cc(=O)nc1SCC(=O)Nc1ccc(C)cc1	.	.	.	.	.	39
CCCc1cc(C(=O)Cc2ccc(C(=O)OCC)o2)c(O)cc1O	.	.	.	.	.	.
CC(=O)Nc1nc(C2COc3ccccc3O2)cs1 (configuration not stated)	.	.	.	.	.	.
CCc1ccc(CNC(=O)CN2CCSc3ccccc32)cc1	.	.	.	?	.	.
O=C(COC(=O)C1CCC1)Nc1ccc(Oc2ccccc2)cc1	.	.	.	.	.	.
CCOC(=O)Cn1c(=O)n(-c2ccccc2OC)c2nc(-c3ccccc3)nc(C(N)=O)c21	.	.	.	.	.	.
CC1CCN(C(=O)c2cnn(-c3cccc(Cl)c3)c2C2CCN(C(=O)OC(C)(C)C)CC2)CC1	.	.	.	.	.	.
CCOC(=O)CCCN1C(=O)CCn2nc(-c3cn(C)c4ccccc34)cc21	-40	.	.	?	.	.
SMILES	D1 antagonist	D1 agonist	D1 potentiator	USP1 inh	TRHR ag	TRHR PAM
COc1ccc(O)c(/C=N/n2c(-c3ccco3)csc2=Nc2cccnc2)c1	-42	.	.	.	.	.
CCOC(=O)c1c(NC(=O)/C=C/c2ccc(Cl)cc2)sc2c1CCC(C)C2 (configuration not stated)	.	.	.	?	.	.
Cc1cc(C)c(Cn2c(C(O)c3ccccc3)nc3ccccc32)c(C)c1 (configuration not stated)	.	.	.	.	.	.
O=C(c1cc(S(=O)(=O)N2CCCC2)c[nH]1)N1CCN(c2cccc(Cl)c2)CC1	.	.	.	.	.	.
O=C(NCCCNc1ccc(C(F)(F)F)cc1[N+](=O)[O-])c1cc(F)c(F)cc1Cl	-43	.	.	.	.	.
COc1ccc(NC(=O)COc2ccc(C)nc2[N+](=O)[O-])cc1S(N)(=O)=O	-39.5	.	.	.	.	.
Cc1ccc2nc(/C(C#N)=C\c3ccc([N+](=O)[O-])o3)[nH]c2c1	.	.	.	.	.	.
Cc1sc2ncnc(SCC(=O)N3CCCC(C(N)=O)C3)c2c1C (configuration not stated)	.	.	.	.	.	.
Cc1ccccc1CNC(=O)Cc1ccccc1[N+](=O)[O-]	.	.	.	.	.	.
CCOc1ccc(N2C(=O)c3[nH]nc(-c4ccc(OC)cc4)c3C2c2cccs2)cc1 (configuration not stated)	.	.	.	.	.	.
O=C(NCc1ccccc1CN1CCCC1)c1cccc(N2CCCC2=O)c1	-37	.	/	.	.	.
Cc1ccc(-c2cn3nc(N4CCCC(C(=O)NCc5ccccc5F)C4)sc3n2)cc1 (configuration not stated)	.	.	.	?	.	30.4
Cc1cccc(C)c1OCCCCn1c(C2CC(=O)N(c3ccc(F)cc3)C2)nc2ccccc21 (configuration not stated)	.	36	.	.	.	.
Cc1ccc(NS(=O)(=O)c2ccccc2)c(C)c1	.	.	.	/	.	.
Cc1ccc2cccc(N=Cc3c(C)[nH]n(-c4ccccc4)c3=O)c2n1	.	.	.	.	.	.
COc1cc([N+](=O)[O-])ccc1N/C=C/C(=O)c1cccs1	.	42	.	?	.	.
O=C(/C(N=Nc1cccc([N+](=O)[O-])c1)=C(/O)c1ccc(Br)cc1)C(F)(F)F	-30	.	.	/	.	.
Cc1ccc(NC(=O)Cn2nnc3ccccc3c2=O)cc1C	-40	.	.	.	.	.
COc1ccc(-c2cc(C(F)(F)F)c3c(N)c(C(=O)NCCSC)sc3n2)cc1	.	31	.	.	.	.
CCOC(=O)c1cc(-c2ccccc2)n(CCCC(=O)Nc2cccc(C)c2C)c1C	.	.	.	.	.	.
COc1ccc(-c2noc(-c3ccc(NCc4ccco4)c([N+](=O)[O-])c3)n2)cc1	-32	.	.	.	.	.
COc1cc2c3nnc(-c4ccc(F)cc4)c-3cn(Cc3cccc(F)c3)c2cc1OC	.	.	.	?	.	.
O=C(CCCc1ccccc1)Nc1ccnn1C1CCN(Cc2ccccc2)CC1	.	34	.	.	.	.
CCCn1c(=O)c2sccc2n2c(CCCC(=O)NC3CCC(C)CC3)nnc12 (configuration not stated)	.	.	.	.	.	37
CCc1ccc(-c2nc(CN3CCC(C(=O)N4CCN(c5ccccc5)CC4)CC3)c(C)o2)cc1	-35	43	.	.	.	.
CC(=O)c1c(C)[nH]c(C(=O)NC(C)c2ccccc2)c1C (configuration not stated)	-33	.	.	.	.	.
Fc1ccc(NC(=S)N2CCN(c3cccc(C(F)(F)F)c3)CC2)cc1	-38	.	.	.	.	.
CCN(CC)CCN(C(=O)c1ccco1)c1nc2ccc(Br)cc2s1	.	.	.	.	.	.
